Drawing on paper PMC7862700, “An all-to-all approach to the identification of sequence-specific readers for epigenetic DNA modifications on cytosine”, this text covers binding signal for 1 sequence.

Assay in all cases: DAPPL (digital affinity profiling via proximity ligation, sequencing); 10 mM Tris-HCl pH 7.5, 50 mM NaCl, 1 mM DTT, 4% glycerol, room temperature, 30 min; GST-TFs on glutathione beads, 16-mer random dsDNA library, 0.1% formaldehyde crosslink after washing; high values mean tight binding
What all share (details): protein: recombinant; tags: N-terminal GST; dsDNA, one strand shown

One experiment deals with T1, ELK1 (Homo sapiens, UniProt P19419 1-428).
T1 sequence: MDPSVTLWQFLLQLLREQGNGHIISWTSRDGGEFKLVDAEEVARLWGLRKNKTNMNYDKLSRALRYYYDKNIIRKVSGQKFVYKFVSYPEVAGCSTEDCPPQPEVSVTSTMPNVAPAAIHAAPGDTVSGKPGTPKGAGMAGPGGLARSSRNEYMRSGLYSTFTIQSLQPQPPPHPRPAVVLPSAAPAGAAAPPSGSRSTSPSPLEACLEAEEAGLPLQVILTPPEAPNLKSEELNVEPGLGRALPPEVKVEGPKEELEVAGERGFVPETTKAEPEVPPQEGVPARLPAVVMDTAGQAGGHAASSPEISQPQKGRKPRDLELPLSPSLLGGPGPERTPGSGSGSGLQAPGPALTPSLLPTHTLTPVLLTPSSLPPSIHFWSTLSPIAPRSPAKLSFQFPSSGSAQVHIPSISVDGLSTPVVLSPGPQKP
An outline of the steps: (§1)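 Binding signal is each hexamer's read frequency for a factor divided by its frequency in the tag-only sample. The factors were GST-fused human transcription factors from yeast, captured on glutathione beads, DNA-barcoded and pooled with that sample. Pools were incubated with 200 nmole of a random double-stranded 16-mer DNA library in Tris/NaCl/DTT/glycerol buffer at room temperature for 30 min, then washed, crosslinked with 0.1% formaldehyde, proximity-ligated with BsaI/T4 ligase (1 h, 37 °C), PCR-amplified and sequenced on an Illumina NextSeq500.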

A further experiment addresses T2, GABPA (Homo sapiens, UniProt Q06546 1-454).
T2 sequence: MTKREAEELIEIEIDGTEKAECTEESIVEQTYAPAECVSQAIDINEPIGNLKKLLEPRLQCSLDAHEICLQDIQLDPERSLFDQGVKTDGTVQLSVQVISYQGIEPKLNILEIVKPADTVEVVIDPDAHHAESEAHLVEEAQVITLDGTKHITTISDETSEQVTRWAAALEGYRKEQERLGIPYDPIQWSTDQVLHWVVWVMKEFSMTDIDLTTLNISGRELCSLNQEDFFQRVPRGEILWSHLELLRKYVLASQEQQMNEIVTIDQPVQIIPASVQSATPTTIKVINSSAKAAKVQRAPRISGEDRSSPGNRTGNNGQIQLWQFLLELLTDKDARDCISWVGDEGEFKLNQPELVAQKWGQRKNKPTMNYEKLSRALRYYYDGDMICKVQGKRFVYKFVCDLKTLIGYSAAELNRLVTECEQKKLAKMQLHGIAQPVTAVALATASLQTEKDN
An outline of the steps: as §1

The next experiment addresses T3, ERG (Homo sapiens, UniProt P11308 1-479).
T3 sequence: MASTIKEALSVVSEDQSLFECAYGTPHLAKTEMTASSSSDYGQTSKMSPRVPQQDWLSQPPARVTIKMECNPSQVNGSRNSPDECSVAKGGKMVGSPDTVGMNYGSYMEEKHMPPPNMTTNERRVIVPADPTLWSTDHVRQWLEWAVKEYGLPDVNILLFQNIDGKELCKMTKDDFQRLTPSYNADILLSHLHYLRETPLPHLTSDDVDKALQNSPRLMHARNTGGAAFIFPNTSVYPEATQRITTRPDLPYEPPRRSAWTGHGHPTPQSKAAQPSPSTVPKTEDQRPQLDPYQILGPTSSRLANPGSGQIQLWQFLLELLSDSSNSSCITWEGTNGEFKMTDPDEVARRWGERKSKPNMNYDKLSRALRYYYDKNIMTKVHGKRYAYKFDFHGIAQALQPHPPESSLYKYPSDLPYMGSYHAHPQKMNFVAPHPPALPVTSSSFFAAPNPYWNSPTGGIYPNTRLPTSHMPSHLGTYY
An outline of the steps: as §1

Another experiment concerns the target ELF1 (Homo sapiens, UniProt P32519 1-619). An outline of the steps:
as §1

A further experiment has as its target T4, EHF (Homo sapiens, UniProt Q9NZC4 1-300).
T4 sequence: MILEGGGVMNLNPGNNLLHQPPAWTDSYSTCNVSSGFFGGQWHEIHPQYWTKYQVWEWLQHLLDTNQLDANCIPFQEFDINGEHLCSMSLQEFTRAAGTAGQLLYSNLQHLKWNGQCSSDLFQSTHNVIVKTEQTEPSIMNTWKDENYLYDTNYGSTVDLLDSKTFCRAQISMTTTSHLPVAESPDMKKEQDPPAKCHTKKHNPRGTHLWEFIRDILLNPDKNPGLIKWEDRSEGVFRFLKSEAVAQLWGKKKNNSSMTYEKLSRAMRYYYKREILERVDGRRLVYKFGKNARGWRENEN
In a few lines:
as §1

In another experiment the target is SPI1 (Homo sapiens, UniProt P17947 1-270). In a few lines:
as §1

For a further experiment, the target named is SPIB (Homo sapiens, UniProt Q01892 1-262). In a few lines:
as §1

The target in another experiment is T5, FEV (Homo sapiens, UniProt Q99581 1-238).
T5 sequence: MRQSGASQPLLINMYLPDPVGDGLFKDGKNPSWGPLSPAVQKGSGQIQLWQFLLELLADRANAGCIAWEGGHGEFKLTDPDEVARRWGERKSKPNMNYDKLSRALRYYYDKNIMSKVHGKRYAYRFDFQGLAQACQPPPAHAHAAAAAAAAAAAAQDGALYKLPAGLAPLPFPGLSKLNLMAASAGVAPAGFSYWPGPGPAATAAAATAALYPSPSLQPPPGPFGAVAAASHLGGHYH
An outline of the steps:
as §1

For a further experiment, the target named is ETV5 (Homo sapiens, UniProt P41161 1-510). An outline of the steps: as §1
Sequence of ETV5 (P41161 whole entry): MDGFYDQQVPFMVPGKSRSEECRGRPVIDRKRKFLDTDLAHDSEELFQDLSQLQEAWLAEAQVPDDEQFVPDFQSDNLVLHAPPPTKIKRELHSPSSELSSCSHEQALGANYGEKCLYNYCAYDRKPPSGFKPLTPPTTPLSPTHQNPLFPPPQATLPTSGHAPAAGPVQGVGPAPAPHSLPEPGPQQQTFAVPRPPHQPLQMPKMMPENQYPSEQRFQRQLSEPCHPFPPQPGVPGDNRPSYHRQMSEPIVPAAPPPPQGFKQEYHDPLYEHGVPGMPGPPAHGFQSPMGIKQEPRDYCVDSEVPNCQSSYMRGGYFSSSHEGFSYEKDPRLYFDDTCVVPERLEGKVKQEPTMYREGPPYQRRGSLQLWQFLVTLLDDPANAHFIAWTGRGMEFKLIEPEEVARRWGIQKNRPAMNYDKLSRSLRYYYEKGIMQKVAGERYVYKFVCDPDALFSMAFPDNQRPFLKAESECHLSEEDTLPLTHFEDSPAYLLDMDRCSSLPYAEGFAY
The target in a further experiment is ELF4 (Homo sapiens, UniProt Q99607 1-663). In a few lines: as §1
Sequence of ELF4 (Q99607 whole entry): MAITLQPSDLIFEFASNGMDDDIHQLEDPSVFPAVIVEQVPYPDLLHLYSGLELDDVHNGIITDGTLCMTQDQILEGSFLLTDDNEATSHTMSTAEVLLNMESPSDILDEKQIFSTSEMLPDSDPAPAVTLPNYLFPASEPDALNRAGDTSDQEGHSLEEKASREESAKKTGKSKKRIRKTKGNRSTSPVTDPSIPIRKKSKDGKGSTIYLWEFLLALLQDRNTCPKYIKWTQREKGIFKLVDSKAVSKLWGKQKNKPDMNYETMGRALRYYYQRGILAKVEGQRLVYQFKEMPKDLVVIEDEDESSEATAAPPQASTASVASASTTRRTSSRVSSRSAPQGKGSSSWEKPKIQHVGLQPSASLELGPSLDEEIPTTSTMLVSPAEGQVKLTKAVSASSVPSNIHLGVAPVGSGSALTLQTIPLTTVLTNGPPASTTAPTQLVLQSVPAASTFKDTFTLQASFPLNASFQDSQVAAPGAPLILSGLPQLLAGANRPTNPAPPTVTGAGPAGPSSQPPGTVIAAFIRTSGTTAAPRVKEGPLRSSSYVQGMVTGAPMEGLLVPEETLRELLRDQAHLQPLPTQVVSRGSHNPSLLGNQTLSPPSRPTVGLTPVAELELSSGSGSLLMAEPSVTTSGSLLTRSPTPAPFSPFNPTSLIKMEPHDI

Sequence of ELF1 (P32519 whole entry): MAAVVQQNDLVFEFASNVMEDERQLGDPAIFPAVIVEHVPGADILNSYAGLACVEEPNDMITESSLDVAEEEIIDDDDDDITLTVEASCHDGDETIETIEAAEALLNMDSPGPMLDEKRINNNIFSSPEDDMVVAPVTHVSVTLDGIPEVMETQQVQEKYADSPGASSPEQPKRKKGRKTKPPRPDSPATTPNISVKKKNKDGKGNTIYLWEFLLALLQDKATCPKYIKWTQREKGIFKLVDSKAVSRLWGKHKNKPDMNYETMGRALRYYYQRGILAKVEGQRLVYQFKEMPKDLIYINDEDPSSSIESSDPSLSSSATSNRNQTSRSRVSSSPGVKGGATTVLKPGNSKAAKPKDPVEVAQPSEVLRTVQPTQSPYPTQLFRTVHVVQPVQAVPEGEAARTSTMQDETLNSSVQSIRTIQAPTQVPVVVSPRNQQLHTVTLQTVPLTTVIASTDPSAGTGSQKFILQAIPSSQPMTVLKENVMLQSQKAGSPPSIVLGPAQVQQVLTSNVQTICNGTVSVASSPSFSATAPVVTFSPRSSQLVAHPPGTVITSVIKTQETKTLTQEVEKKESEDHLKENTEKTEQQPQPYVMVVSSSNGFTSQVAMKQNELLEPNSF
Sequence of SPIB (Q01892 whole entry): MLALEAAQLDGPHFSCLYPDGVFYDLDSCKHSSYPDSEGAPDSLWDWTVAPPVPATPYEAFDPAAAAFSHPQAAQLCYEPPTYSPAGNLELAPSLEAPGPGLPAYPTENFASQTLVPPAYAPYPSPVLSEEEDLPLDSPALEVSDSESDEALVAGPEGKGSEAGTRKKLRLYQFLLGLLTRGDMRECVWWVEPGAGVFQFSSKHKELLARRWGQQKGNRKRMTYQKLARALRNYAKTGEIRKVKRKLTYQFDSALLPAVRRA

As for GCGTCT, the binding signal with ELK1 is 1.05 fold enrichment (6-mer frequency, TF over GST control); with GABPA it was 1.02 fold enrichment (6-mer frequency, TF over GST control); with ERG, 1.08 fold enrichment (6-mer frequency, TF over GST control); with ELF1 it was 1.08 fold enrichment (6-mer frequency, TF over GST control); with EHF, 1.08 fold enrichment (6-mer frequency, TF over GST control); in the experiment with SPI1, 1.04 fold enrichment (6-mer frequency, TF over GST control). Moreover, the binding signal in the experiment with SPIB was 1.19 fold enrichment (6-mer frequency, TF over GST control); in the experiment with FEV it was 1.08 fold enrichment (6-mer frequency, TF over GST control); with ETV5, 1.04 fold enrichment (6-mer frequency, TF over GST control); with ELF4 it was 1.04 fold enrichment (6-mer frequency, TF over GST control).
